An excerpt weighted towards active compounds, which were near 1.2% of everything screened.
RGS7-Gao reg: human RGS7-Galphao interaction regulation | P09471 | Multiplexed bead flow cytometry, RGS7-Galphao binding; actives lie on both sides | binding response (% of control), % at 10 µM | 220,000 tested, 0.35% active | AID 1439; in the data active = binding response below about 49% or above about 150%; inconclusive = no clear call, values can overlap the other calls; inactive = in between;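 note: fluorescent Galphao held in activated GDP-AlF4 state binding bead-coupled RGS7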
Target sequence (P09471 whole entry, looked up): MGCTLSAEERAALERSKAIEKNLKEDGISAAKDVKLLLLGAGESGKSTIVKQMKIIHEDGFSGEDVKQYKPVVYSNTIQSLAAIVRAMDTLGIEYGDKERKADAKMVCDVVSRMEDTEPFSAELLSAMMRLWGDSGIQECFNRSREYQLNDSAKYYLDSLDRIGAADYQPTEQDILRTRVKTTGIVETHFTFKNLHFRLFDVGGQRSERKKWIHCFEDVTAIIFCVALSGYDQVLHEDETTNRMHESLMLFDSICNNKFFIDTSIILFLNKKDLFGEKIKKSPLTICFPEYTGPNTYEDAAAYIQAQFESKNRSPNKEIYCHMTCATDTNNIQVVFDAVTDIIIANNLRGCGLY
GSH fluor: GSH bead compound fluorescence profile. GSH beads flow cytometry, compound fluorescence 488/530 nm; hits give high values. fluorescence (KMESF) at 10 µM. 190,000 tested, 0.25% active. AID 1776; in the data active = fluorescence above about 89;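 note: glutathione beads carrying GST-tagged Bcl family fusion proteins plus one bare bead set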
RGS16-Gao HTS: RGS16-Galphao interaction regulator (human) | O15492+P09471 | bead-based flow cytometry RGS16-Galphao binding, fluorescence; actives lie on both sides | binding response (% of control), % at 10 µM | 220,000 tested, 0.38% active; call rule not given here;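 note: Galphao activated by GDP with aluminum fluoride before binding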
Target sequence (O15492 whole entry, looked up): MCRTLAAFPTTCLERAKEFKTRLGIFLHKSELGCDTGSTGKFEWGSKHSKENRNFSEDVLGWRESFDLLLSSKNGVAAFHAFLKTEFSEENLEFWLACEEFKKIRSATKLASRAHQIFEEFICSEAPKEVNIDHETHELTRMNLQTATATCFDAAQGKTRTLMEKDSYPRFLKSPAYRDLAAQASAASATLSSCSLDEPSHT
Target sequence (P09471 whole entry, looked up): as the sequence (P09471 whole entry, looked up) above
Avidin fluor: compound fluoresces at 488/530 nm on avidin beads; compound fluorescence 488/530 nm, flow cytometry; hits give high values; fluorescence (KMESF) at 10 µM; 220,000 tested, 0.38% active; AID 1775; in the data active = fluorescence above about 47
RGS4-Gao reg: modulates binding of RGS4 to human Galphao; P09471; Multiplexed bead flow cytometry; actives lie on both sides; binding response (% of control), % at 10 µM; 220,000 tested, 0.33% active; in the data active = binding response below about 49% or above about 150%; inactive = in between;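 note: fluorescent Galphao activated with aluminum fluoride binding bead-coupled RGS4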
RGS8-Gao reg: regulators of human RGS8-Galphao interaction; multiplexed bead flow cytometry, RGS8-Galphao binding; actives lie on both sides; response (percent of control binding), % at 10 µM; 220,000 tested, 0.34% active; AID 1423; in the data active = response below about 60% or above about 140%; inactive = in between;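 note: Galphao activated as the GDP aluminium fluoride complex binding bead-coupled RGS8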
Large screens that a line does not name were inactive; [ ] = remark or other dose.

O=C(CSc1nnc(-c2ccncc2)o1)N1CCc2ccccc2C1	Avidin fluor 47
COc1ccc(Cc2noc(CN3CCCC(C(=O)c4cccs4)C3)n2)cc1OC (stereo not given)	none
O=C(O)C1C2C=CC(C2)C1C(=O)NCCc1cccc(Cl)c1 (stereo not given)	Avidin fluor 48
Cc1nnc(-c2cnn(-c3ccccc3)c2N)n1Cc1ccncc1	Avidin fluor 78
CCOC(=O)N1CCC(NC(=O)c2cc(S(=O)(=O)NCCc3ccccc3)ccc2F)CC1	none
Cc1ccc(NC(=S)N2CCC(c3nc4ccccc4s3)CC2)cc1C	none
C/C(=N\NC(=O)CSCc1ccc(Cl)cc1)c1ccc2c(c1)OCCO2	none
Cc1ccc(NC(=O)c2ccc3c(c2)C(=O)N(CC2CCCO2)C3=O)cc1C (stereo not given)	none
CC(C)OCCCNC(=O)C1CCN(S(=O)(=O)N2CCCC2)CC1	none
COc1cc(CN2CCN(c3cccc(C)c3C)CC2)cc(Br)c1O	GSH fluor 272
C/C(=N\NC(=O)COc1cccc(Cl)c1)c1ccc2c(c1)OCCO2	GSH fluor 314
COc1cc(C(=O)COC(=O)CNC(=O)C2CCCCC2)cc(OC)c1OC	Avidin fluor 53
CCOC(=O)CSc1nc2cc3c(cc2cc1C)OCO3	Avidin fluor 72
CC(C)(C)c1cc(C(=O)NCc2cc(F)cc3c2OCOC3)n(Cc2ccccc2)n1	RGS7-Gao reg inconclusive (no result: GSH fluor)
COc1ccc(C(C)=O)cc1CSc1nc(C)cc(C)n1	none
Cc1cccc(C)c1NC(=O)CSc1nc(-c2ccco2)cc(C(F)(F)F)n1	Avidin fluor 67
O=c1c2ccccc2c2ccccc2c(=O)n1CC1CCCO1 (stereo not given)	GSH fluor 252
Cc1ccc(CNC(=O)COC(=O)c2cnc(C)cn2)cc1	RGS7-Gao reg inconclusive
O=C(CCN1CCN(c2ccc(F)cc2)CC1)Nc1ccccc1F	none
O=C(NCCCN1CCN(Cc2ccccc2)CC1)C1CCN(S(=O)(=O)N2CCC3(CC2)OCCO3)CC1	RGS7-Gao reg inconclusive
Cc1ccc(-c2nc(-c3ccccc3)no2)cc1	none
CCCSC1=N/C(=C\c2ccc3c(c2)OCO3)C(=O)S1	Avidin fluor 60
Cc1cccc(Cn2c(=O)c3c(nc4n3CCN4Cc3ccco3)n(C)c2=O)c1	Avidin fluor 56
O=C(Cc1ccccc1)N/N=C/c1cccs1	none
CCCCN1C(=O)NC(NC(C)=O)(C(F)(F)F)C1=O (stereo not given)	none
COC(=O)c1cc(NC(=O)CN2C(=O)CSC2=O)ccc1Cl	none
Cc1ccc(NC(=O)CC2S/C(=N/N=C3/NC(=O)CS3)NC2=O)cc1 (stereo not given)	none
COc1ccc(-c2cc(C(=O)Nc3c(C)nn(Cc4ccc(Cl)cc4)c3C)no2)cc1	Avidin fluor 50
O=S(=O)(c1cccc(F)c1)N1CCN(C(=S)NCc2ccccc2)CC1	none
CCCc1cc(=O)oc2c(CN3CCN(C)CC3)c(O)c(Cl)cc12	none
C=CCOC(=O)C1=C[C@H](c2cn(C(C)=O)c3ccccc23)[C@@H](CCCO)[C@H](OCC)O1	none
Cc1ccc(C2(C)NC(=O)N(CC(=O)NCCC3=CCCCC3)C2=O)cc1 (stereo not given)	none
O=C(COC(=O)c1ccncc1)NCCCc1ccccc1	RGS7-Gao reg 151.7[activator], RGS4-Gao reg 153.5[activator]
O=C(OCCCCN1C(=O)c2ccccc2C1=O)c1ccc(S(=O)(=O)N2CCCC2)cc1	GSH fluor 266
N/C(=N\OC(=O)c1ccc(Cl)cc1)c1ccc(Cl)cc1	none
O=C(c1cccc(F)c1)N1CCN(C2CCCCC2)CC1	GSH fluor 269
CC1NC(=O)NC1CCCCC(=O)O (stereo not given)	GSH fluor 243
CCN(CC)CC(C)CNC(=O)CC(C(=O)N1CCc2ccccc21)n1ccnc1 (stereo not given)	none
CC1CCN(S(=O)(=O)c2ccc3c(c2)oc(=O)n3CC(=O)N2c3ccccc3CC2C)CC1 (stereo not given)	Avidin fluor 56
CCOc1ccccc1OCC(=O)Nc1nnc(C)s1	Avidin fluor 117
O=C(O)C1CCC(Cn2c(SCc3cc(=O)n4ccccc4n3)nc3ccsc3c2=O)CC1 (stereo not given)	none
O=C1CCC(C(=O)OCC(=O)c2ccccc2)N1 (stereo not given)	none
O=S(=O)(NC1CCCCCCC1)c1cccs1	GSH fluor 275
CN1CCN(Cc2cc(=O)oc3ccc(Cl)cc23)CC1	none
COC(=O)c1c(NC(=O)CSc2nnc(-c3ccco3)n2Cc2ccccc2)sc(C)c1C	GSH fluor 268
CCOc1ccc(C(=O)Nc2ccccc2N2CCCC2)cc1	none
O=C(NCCN1CCOCC1)NC1(C(F)(F)F)Oc2ccccc2O1	none
CCSC1=N/C(=C\c2ccc3c(c2)OCO3)C(=O)S1	none
CCN(CC)CCNC(=O)c1ccccn1	none
O=C(CN1c2ccccc2Sc2ccccc21)N/N=C/c1ccccc1	RGS7-Gao reg inconclusive (no result: GSH fluor)
O=c1c2ccccc2c(C=Nc2cccc(O)c2)c(O)n1-c1ccc2c(c1)OCO2	Avidin fluor 57
O=C(NCc1ccccn1)C1CC(c2ccccc2O)=NO1 (stereo not given)	none
CN(C)S(=O)(=O)c1cccc(C(=O)OCC(=O)Nc2sccc2C#N)c1	RGS7-Gao reg -17, RGS16-Gao HTS -63, RGS4-Gao reg -59, RGS8-Gao reg 21
CCCN(Cc1cc2cc(OC)ccc2[nH]c1=O)C(=O)c1ccco1	RGS7-Gao reg inconclusive, Avidin fluor 49 (no result: GSH fluor)
COc1ccc(C(=O)Nc2ccc(S(=O)(=O)N3CCOCC3)cc2)cc1OC	none
CCc1ccc2c(c1)C(c1cccs1)=NNC(c1cccnc1)=N2	none
O=C(NCCOC(=O)c1ccccc1C(=O)OCCNC(=O)c1cccnc1)c1cccnc1	none
O=C1c2ccccc2C(=O)N1CC1CCCO1 (stereo not given)	none
O=C(C1CCN(S(=O)(=O)N2CCC3(CC2)OCCO3)CC1)N1CCN(Cc2ccccc2)CC1	Avidin fluor 133
CC(=O)NC1(C(F)(F)F)NC(=O)N(CC(C)C)C1=O (stereo not given)	Avidin fluor 53
N#CC(C(=O)Nc1ccc(Cl)c(Cl)c1)=C1Nc2ccccc2N1	Avidin fluor 50
O=C(CN1CCOCC1)N1CCN(S(=O)(=O)c2ccccc2)C1c1ccccc1 (stereo not given)	Avidin fluor 59
COc1ccc(-n2c(C)cc(C(=O)CSc3nn4c(=O)c(C(C)(C)C)nnc4s3)c2C)cc1	Avidin fluor 57
CCN(CC)CCNC(=O)c1ccccc1C(=O)c1ncc[nH]1	Avidin fluor 107
CCc1cc2c(=O)[nH]c(COC)nc2s1	none

Bioassay records from PubChem.
